Data on 18 molecules can be found in PubChem BioAssay (NCATS).

Where “and” joins values, the source holds several entries; their conditions need not be identical. Equal entries are not always repeated. Records with an inconclusive call do not appear. Calls of active or inactive are those of the source. Calls come from the whole dose curve; as a rule, active = well fitted cell-killing curve with a large enough effect; inconclusive = small, poorly fitted or top-dose-only effect, or effect the other way; inactive = flat fitted curve, though single readings scatter.
% is set by controls: 0 for no effect and ±100 for the full control effect.

The nature of this test: qHTS assay for cell viability of HEK293 cells (AID 743288). Note: nearly all actives have a fitted effect of over 50% in size. The settings on record: ATP luminescence (CellTiter-Glo), 18 h, stronger effect = lower value. In short, it runs like this:
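Quantitative high-throughput screen: compounds were pinned onto parental HEK293 cells (2,000 per well) after a minimum 5 h settling at 37 C, incubated 18 h at 37 C, and intracellular ATP measured by luciferase luminescence.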
As to `Nc1cccc2c(=O)[nH][nH]c(=O)c12`, the max response is 0.895% (inactive).

On to `CCC(=O)/C=C/C1C(C)=CCCC1(C)C` (stereo not drawn), for which the max response was 0.395% (inactive).

Turning to `O=C(O)c1ccc(CO)o1`, the max response was 11.8% (inactive).

In the case of `CCN(C(=O)N(CC)c1ccccc1)c1ccccc1`, the max response is -19.1% (inactive).

With `Clc1cc(Cl)cc(Cl)c1`, the max response is -3.91% (inactive). For the molecule `CCOc1cc(OCC)c(C(C)=O)cc1OCC`, the max response is 0.327% (inactive). Consider `COc1ccc(N=[N+]([O-])c2ccc(OC)cc2)cc1`, for which the max response is -5.78% (inactive). As for `Cc1ccc(S(=O)(=O)NC2CCCCC2)cc1`, the max response was -5.72% (inactive). For `S=C([S-])NCCNC(=S)[S-].[Zn+2]`, the max response was 1.36% (inactive) and -44.1% (inactive) and -10.7% (inactive). Turning to `Nc1cccc(S(=O)(=O)O)c1`, the max response was 0.367% (inactive). The result for `OCCO` reads -10.8% (inactive); that for `Nc1cccc(C(F)(F)F)c1`, -2.53% (inactive) and -9.98% (inactive). With `CC#N`, the max response is -9.36% (inactive). For the molecule `Cc1cc(C2(c3cc(C)c(O)cc3C)OS(=O)(=O)c3ccccc32)c(C)cc1O`, the max response was -2.41% (inactive). Regarding `CC(C)(C)c1ccc(OCC2CO2)cc1` (stereo not drawn), the max response is 3.48% (inactive). The result for `C=C(C)C1CC=C(C)C(OC(C)=O)C1` (stereo not drawn) reads 1.89% (inactive). In the case of `N#CCc1ccccc1[N+](=O)[O-]`, the max response was -6.51% (inactive). For `C[C@@H]1CC2(OC3C[C@@]4(C)C5=CC[C@H]6C(C)(C)C(O[C@@H]7OC[C@@H](O)[C@H](O)[C@H]7O)CC[C@@]67C[C@@]57CC[C@]4(C)C31)OC(O)C1(C)OC21` (stereo partly drawn), the max response is -9.95% (inactive).
